# Screens as filed in PubChem BioAssay.
# Compounds with a hit are over-represented: about 17% of the library has one in this group of screens.
# HT1080 IDH1KD tx: qHTS for induction of synthetic lethality in tumor cells producing 2HG: qHTS for the HT-1080-IDH1KD cell line; HT-1080 IDH1 knockdown viability, ATP luminescence, 48 h; Potency, µM (titrated, usually from 46.1 µM), without a hit: at the highest dose activity, negative = toxicity, usual class: cytotoxic; 360,000 tested, 2% active;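 note: 0% = DMSO wells and -100% = cell-free medium wells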
#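 Using the IDH1-knockdown HT-1080 line run in the same batch and compound series as the NT line, viability after 48 h at 37 °C was determined by CellTiter-Glo luminescence and expressed as % activity.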
# DT40 TDP1 CPT: qHTS for Inhibitors of human tyrosyl-DNA phosphodiesterase 1 (TDP1): qHTS in cells in presence of CPT. 420,000 tested, 12% active. AID 686979, 2013. Potency, µM (top dose mostly 46.2 µM), for the others: at the top dose activity change, negative = growth inhibition, hits mostly inhibitors. chicken DT40 Tdp1-/-;hTDP1 cells + 20 nM CPT, ATP luminescence, 48 h; note: % is set by controls: 0 for no effect and ±100 for the full control effect; nearly all actives have a fitted effect of over 55% in size
#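 Chicken DT40 Tdp1-/- cells complemented with human TDP1, 400 cells/well, exposed to compounds plus 20 nM camptothecin for at least 48 h at 37 C; viability read as ATP content by CellTiter-Glo luminescence.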
# HT1080-NT tox: qHTS for induction of synthetic lethality in tumor cells producing 2HG: qHTS for the HT-1080-NT fibrosarcoma cell line; HT-1080-NT fibrosarcoma viability, CellTiter-Glo ATP luminescence, 48 h; Potency, µM (titrated, usually from 46.1 µM), inactives show top-dose activity, negative = less viability, most hits filed as cytotoxic; 360,000 tested, 1.6% active; AID 686970, 2013;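 note: NT is the 2HG producing partner of a matched IDH1 knockdown line; 0% = DMSO-treated cells and -100% = media-only wells without cells; nearly all actives have a fitted effect of over 55% in size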
#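 Viability by CellTiter-Glo luminescence after 48 h compound exposure at 37C of HT-1080-NT cells (750/well, RPMI, 5% FBS). % activity scaled between DMSO wells and medium-only wells, then curve-fitted and categorized by curve class.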
# TGFb inhibitor: qHTS for Inhibitors of TGF-b. HepG2 CAGA-GFP TGF-b/SMAD3 reporter, GFP fluorescence, 18 h; TGF-beta stimulated, 500 pg/mL final. Potency, µM (top dose mostly 46.1 µM), inactives show top-dose activity, negative = inhibition, most hits filed as inhibitors. 410,000 tested, 1.2% active. AID 588855, 2011; note: % is set by controls: 0 for no effect and ±100 for the full control effect; nearly all actives have a fitted effect of over 65% in size
#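 GFP signal (ex488/em500-530) from TGF-beta-stimulated HEPG2 CAGA-GFP cells, 500 pg/mL final, 18 h at 37 degrees C in DMEM plus 1% FBS, normalized to unstimulated and DMSO-stimulated controls.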
# TDP1 cell noCPT: qHTS for Inhibitors of human tyrosyl-DNA phosphodiesterase 1 (TDP1): qHTS in cells in absence of CPT. Potency, µM (titrated, usually from 46.2 µM), inactives show at the highest dose activity change, negative = growth inhibition, usual class: inhibitors. AID 686978, 2013. DT40 Tdp1-/- hTDP1 cells, no CPT, ATP luminescence, 48 h. 420,000 tested, 15% active; note: % is set by controls: 0 for no effect and ±100 for the full control effect; nearly all actives have a fitted effect of over 55% in size
#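 Growth kinetics read by CellTiter-Glo luminescence after ≥48 hr at 37 °C. Cells: DT40 Tdp1-/- stably carrying human TDP1, 400 per well, compound exposure in the absence of CPT (DMSO vehicle).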
# HepG2 viability: qHTS for Inhibitors of TGF-b: Cytotox Counterscreen; AID 588856, 2011; HepG2 CAGA-GFP viability, ATP luminescence, 18 h; 410,000 tested, 0.76% active; Potency, µM (doses to about 46.1 µM), for inactives: top-dose activity change, negative = cytotoxicity, usual class: cytotoxic
#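 CellTiter-Glo luminescence gave cytotoxicity after 18 hours at 37 degrees C. The cells were HepG2 CAGA-GFP in 1% FBS DMEM, stimulated with 500 pg/mL TGF-beta after compound addition. %Activity was normalised to no-cell wells (complete cell-killing) and DMSO (no toxicity), and curves were fitted and classified.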
# * marks the source's active call; other numbers are inactive results; ? = inconclusive; · = not tested or not shown; ! = not active in a repeat; [ ] = remark or other dose. Calls come from the whole dose curve; as a rule, active = well fitted curve in the direction sought with a large enough effect; inconclusive = small, poorly fitted or top-dose-only effect, or another doubt; inactive = no such curve, though single readings can be large; an effect the other way counts as inactive or inconclusive. Potency is the fitted concentration of half-maximal effect.
SMILES,HT1080 IDH1KD tx,DT40 TDP1 CPT,HT1080-NT tox,TGFb inhibitor,TDP1 cell noCPT,HepG2 viability
COc1ccc(N/N=C(C)/C(=N/O)C(=O)Nc2ccccc2)cc1,?,?,?,2%,15µM*,13%
CCCCOCCCNC(=O)C[C@@H]1C[C@@]2(C(=O)OC)CC(C)(C)CC=C2N(Cc2ccc3c(c2)OCO3)C1=O,?,?,?,·,21µM*,·
CC[C@@H]1CC=C[C@H]2[C@H]1C(=O)N(Cc1ccccc1)[C@H]2c1ccc(C(F)(F)F)cc1,-19%,15µM*,-12%,?,?,-30%
O=C(CSc1n[nH]c(-c2ccc(F)cc2)n1)N1CCN(c2ccc(F)cc2)CC1,·,16µM*,·,-1%,23µM*,-1%
Cc1ccc2[nH]c3c(c2c1)CN(C(=O)CN1CCCCC1)CC3,-1%,?,-2%,0%,?,-31%
COc1ccc(C(CNc2ncnc3sc(C)c(C)c23)N(C)C)cc1 (stereo unspecified),1%,?,-2%,-4%,23µM*,-27%
COc1ccc(CNC(=O)CN2CCC(NC(=O)c3cccc(OC)c3)CC2)cc1,-8%,-1%,1%,4%,-21%,-4%
CCn1cc(C(=O)NCc2ccc3c(c2)OCO3)c(=O)c2cc(S(=O)(=O)N(C)C)ccc21,-1%,?,-2%,-1%,18µM*,-26%
Cc1ccc(-n2ncc(C(=O)Nc3cc(Cl)cc(Cl)c3)c2C2CCNCC2)cc1C,21µM*,?,?,?,?,-110%
COc1ccc2c(c1)C=C/C2=C/c1ccc(N(C)C)cc1,·,?,·,9%,?,-16%
O=C(N/N=C/c1cc([N+](=O)[O-])ccc1O)c1cc(-c2ccccc2)nc2ccccc12,4.1µM*,5.8µM*,?,-17%,5.8µM*,-1%
CCOCc1c(C(=O)N2CCN(CCOc3ccc(Cl)cc3)CC2)oc2ccccc12,-24%,?,?,-19%,15µM*,-11%
COCCn1c(NCc2ccco2)nc2c1c(=O)[nH]c(=O)n2C,3%,-4%,14%,-5%,-10%,-4%
OCC(CO)(CO)N=Cc1cc(Br)ccc1O,-18%,-8%,3%,-15%,0%,-1%
Cc1ccc2nc(-c3ccccc3)cc(C(=O)N3CCN(c4ccccc4O)CC3)c2c1,?,?,0%,-3%,?,-7%
O=C(Nc1ccccc1N1CCCC1)C1CCN(C(=O)c2ccc(F)cc2)CC1,1%,5%,2%,13%,-2%,1%
Cc1ccc(CNC(=O)C2CCCN(S(=O)(=O)c3cn(C)cn3)C2)cc1 (stereo unspecified),·,17%,·,-4%,-6%,-2%
CC(=O)N1CCN(S(=O)(=O)c2cccc(C(=O)NCCC3=CCCCC3)c2)CC1,-7%,2.9µM*,?,1%,-19%,-4%
Cc1ccc(-c2nc3ncccc3o2)cc1NC(=O)COc1ccc(C(C)C)cc1,·,?,·,-9%,16µM*,-35%
c1nc(N2CCC3(CC2)OCCO3)c2[nH]cnc2n1,21%,-27%,13%,1%,-23%,5%
CCCCCCN1C[C@@H](n2cc(C3CC3)nn2)[C@H](O)C[C@@H]1c1ccccc1,15%,-17%,0%,-1%,?,-5%
Cc1ccc(SCC(=O)NNC(=O)CCS(=O)(=O)c2ccccc2)cc1,-1%,1%,0%,-12%,5%,-5%
C/C=C(/C)C(=O)O[C@@H]1[C@H](OC(C)=O)c2c(ccc3ccc(=O)oc23)OC1(C)C,-7%,?,-2%,?,16µM*,3%
Fc1ccc(CN2CCN(c3ncccn3)CC2)c(F)c1,3%,1%,6%,3%,-26%,4%
O=C(CN1CCN(C(=O)C2CCN(C(=O)/C=C/c3ccccc3)CC2)CC1)Nc1ccccc1Cl,1%,?,-5%,?,18µM*,-19%
SMILES,HT1080 IDH1KD tx,DT40 TDP1 CPT,HT1080-NT tox,TGFb inhibitor,TDP1 cell noCPT,HepG2 viability
COc1ccc(NC(=S)N/N=C/c2cccn2Cc2ccc(F)cc2Cl)cc1,-11%,23µM*,-15%,12%,10µM*,-25%
CN(c1ccc([N+](=O)[O-])cc1)c1cc2c(c3c1ccn3C)C1CCC2C1 (stereo unspecified),-29%,-20%,10%,-16%,-7%,-18%
CSc1ccccc1NC(=S)N/N=C/c1cccn1Cc1cccc(C)c1,24%,7%,?,15%,10%,10%
O=C(NCCc1ccc(Cl)cc1)c1nnc(Cc2ccc(Cl)cc2Cl)o1,·,2%,·,-8%,-18%,8%
CC(C)(C)NC(=O)CN(C(=O)CCC(=O)Nc1nccs1)c1cccc(C(F)(F)F)c1,10%,-3%,-3%,-15%,1%,-3%
c1ccc2c(NCCc3c[nH]c4ccccc34)c3ccccc3nc2c1,?,2.6µM*,?,?,2.9µM*,-99%
O=c1[nH]c(C2CCCN(S(=O)(=O)c3ccccc3)C2)nc2c1nnn2Cc1ccccc1Br (stereo unspecified),-7%,?,-2%,?,?,-52%
CC(C)(C)c1ccc(C(=O)N2CCC(C(=O)NCCC3=CCCCC3)CC2)cc1,?,?,-28%,-12%,18µM*,-21%
Cc1nnc(NC(=O)c2c(-c3ccccc3Cl)noc2C)s1,-2%,-1%,-15%,10%,-29%,14%
CCCCn1c(CNC(=O)C23CC4CC(CC(C4)C2)C3)nnc1SCC(=O)Nc1ccc(F)cc1,·,?,·,?,?,-36%
CC(=O)c1cccc(-c2ccnc3c2CC(C(=O)NCC2CCOCC2)O3)c1 (stereo unspecified),?,3.7µM*,?,-9%,2.9µM*,-23%
CCOc1ccc(-c2nonc2NC(=O)c2oc3cc(C)c(C)cc3c2C)cc1OCC,·,-1%,·,17%,?,-7%
O=C(CN1C(=O)C(=O)c2ccccc21)c1ccccc1,9%,18µM*,1%,?,4.1µM*,-6%
COc1ccc(-c2cccc(NS(=O)(=O)c3cc([N+](=O)[O-])c(C)c([N+](=O)[O-])c3)c2)nn1,-12%,?,-3%,?,-28%,-19%
O=C(COc1cccc(NC(=O)c2ccccc2)c1)c1ccc(F)cc1,-27%,?,-6%,7%,-49%,10%
